# Screens deposited in PubChem BioAssay by several laboratories.
# A selection: hits, their analogues and other compounds. The true share with any hit is near 1.4%.
# A3A deaminase – blocks human APOBEC3A ssDNA deamination; inhibition, % at 20 µM; recombinant A3A, FAM/TAMRA ssDNA deamination fluorescence; P31941; actives 0.41% (n = 330,000);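 active = at least 40% inhibition at 20 µM here, with at most 30% in a related deaminase screen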;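 note: plate controls were A3A with DMSO for no effect and wells lacking A3A enzyme for full effect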
# GRK2 aptamer HTS – human GRK2 inhibition via aptamer displacement; AID 488847; bead flow cytometry, FAM-aptamer displacement from GRK2; inhibition of aptamer binding, % at 10 µM; actives 0.59% (n = 330,000); P25098;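 active = inhibition of aptamer binding above 40%, roughly 3 SD of noise, on plates passing a quality check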;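 note: median bead fluorescence of bound FAM aptamer so fluorescent compounds give negative values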
# Target sequence (P25098 whole entry, looked up): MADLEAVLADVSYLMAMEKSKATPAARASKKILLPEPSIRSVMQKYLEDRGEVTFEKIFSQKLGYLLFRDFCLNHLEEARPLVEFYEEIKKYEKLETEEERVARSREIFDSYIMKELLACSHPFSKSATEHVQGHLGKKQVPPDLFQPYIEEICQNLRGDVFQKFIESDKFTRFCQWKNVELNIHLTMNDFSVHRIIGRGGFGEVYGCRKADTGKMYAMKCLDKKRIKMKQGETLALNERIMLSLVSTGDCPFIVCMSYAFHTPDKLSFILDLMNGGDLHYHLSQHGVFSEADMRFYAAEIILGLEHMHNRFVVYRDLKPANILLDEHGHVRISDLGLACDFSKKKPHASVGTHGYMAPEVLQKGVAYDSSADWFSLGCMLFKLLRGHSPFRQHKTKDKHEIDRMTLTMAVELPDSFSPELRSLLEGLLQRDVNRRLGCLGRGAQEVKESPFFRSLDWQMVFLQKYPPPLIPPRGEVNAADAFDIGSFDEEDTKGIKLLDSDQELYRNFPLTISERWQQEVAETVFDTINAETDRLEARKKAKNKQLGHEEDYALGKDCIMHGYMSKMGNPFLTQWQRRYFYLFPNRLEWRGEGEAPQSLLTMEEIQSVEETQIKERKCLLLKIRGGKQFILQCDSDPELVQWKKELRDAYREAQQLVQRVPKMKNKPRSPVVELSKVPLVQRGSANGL
# APOBEC3G inh – blocks human APOBEC3G single-stranded DNA deamination. inhibition, % at 20 µM. actives 0.28% (n = 330,000). AID 493012. Q9HC16. recombinant A3G, ssDNA deamination FAM/TAMRA fluorescence;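 active = inhibition of at least 40% at 20 µM, with no more than 30% in the related APOBEC3A deaminase screen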;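 note: plate controls were DMSO wells with A3G for no effect and wells lacking A3G enzyme for full effect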
# VLA-4 inh – inhibition in a human VLA-4 binding assay; inhibition, % (about 7 µM as worked out from the volumes in the protocol); VLA-4 expressing cells, ligand binding flow cytometry; P13612; actives 0.2% (n = 330,000); AID 2557; in the data active = inhibition above about 50%
# APOBEC3A confirm – APOBEC3A (human) deaminase inhibition, confirmed. shares compounds with A3A deaminase. recombinant A3A, ssDNA deaminase UDG fluorescence assay. inhibition, % at 20 µM. actives 63% (n = 1,400);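 active = inhibition reaching a set limit, 80% of the first screen's cutoff, at 20 µM in any replicate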;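 note: plate controls were DMSO wells with A3A for no effect and wells lacking A3A enzyme for full effect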
# UDG A3A counter – counter-screen for APOBEC3A inhibitors: UDG. UDG counterscreen, FAM/TAMRA uracil oligo fluorescence. inhibition, % at 20 µM. shares compounds with A3A deaminase. AID 504714. 1,000 tested, under 10 active; call rule not given here
# Starred values were filed as active, the others as inactive; / = not tested or not shown.
SMILES,A3A deaminase,GRK2 aptamer HTS,APOBEC3G inh,VLA-4 inh,APOBEC3A confirm,UDG A3A counter
CCOC(=O)Cn1c(C)[n+](C)c2cc(Cl)c(Cl)cc21,87*,0,24,-3,81*,2
Cc1nc2ccc(NC(=O)c3cc(Cl)ccn3)cc2s1,49*,0,-2,0,23,0
CC(=O)OC(COC1C[C@@H]2CC[C@@]1(C)C2(C)C)C[N+]1(C)CCCCC1 (stereo partly drawn),48*,0,15,0,70*,-3
CS(=O)(=O)c1ccc(Cl)c(NC(=O)CCCc2nc3ccccc3c(=O)[nH]2)c1,41*,0,4,-5,2,/
CC[n+]1cccc(-c2nc3ccccc3s2)c1,53*,15,13,-6,64*,-1
O=C(Cn1c2[n+](c3ccc(C(F)(F)F)cc31)CCCCC2)Nc1ccc(Br)cc1,47*,0,13,0,14*,-3
COCCN=C1N[C@@H](c2cccc(C(F)(F)F)c2)C(C(=O)OC)=C(C)N1Cc1ccccc1,63*,0,10,39,44*,/
Cc1cc(C(=O)COC(=O)c2ccc3c(c2)NC(=O)CS3)c(C)n1CC1CCCO1 (stereo not drawn),-3,0,-8,15,/,/
CCCn1c2c(c(=N)c3c1CCC3)CCC2,71*,3,27,-4,75*,3
CCN1/C(=C/c2ccc3cc(C)ccc3[n+]2CC)Sc2cc(C)c(C)cc21,57*,/,19,/,80*,/
O=C1[C@@H]2C(c3cccnc3)=NO[C@@H]2C(=O)N1c1ccc(Br)cc1,0,5,-5,10,/,/
COc1ccc(NS(=O)(=O)c2ccc(S(=O)(=O)N(C)C)cc2)cc1S(N)(=O)=O,77*,0,-6,23,-1,3
COc1ccc(S(=O)(=O)Nc2ccc(Nc3ccccc3)cc2)cc1,-2,0,-5,15,/,/
CCCn1c2c(c(=N)c3c1CCC3)CCCC2,92*,2,16,18,77*,-1
COCCCNC(=O)C(=O)NC1CCCCCC1,1,1,-8,7,/,/
CCC(C)OC(=O)C[N+](C)(C)CCOC1CC2CCC1(C)C2(C)C (stereo not drawn),1,0,-3,21,/,/
Cc1ccc(CNC(=O)CN2C(=O)COc3ccc(S(=O)(=O)N4CCC(C)CC4)cc32)o1,-8,2,-6,-1,/,/
CC[N+](C)(CC)CCC(c1ccccc1)C1CCCCC1 (stereo not drawn),48*,2,10,13,67*,-2
O=C(C1CCC1)N1CCN(S(=O)(=O)c2ccc(F)cc2)CC1,46*,0,17,-26,-1,/
O=C(/C=C/c1ccccc1)OCCCCN=C1NS(=O)(=O)c2ccccc21,83*,0,2,3,3,/
O=C(Nc1ccc([N+](=O)[O-])cc1Cl)c1cc(Cl)ccc1O,2,0,-3,-3,/,/
CCc1ccccc1NC(=O)c1ccc2nc(N3CCOCC3)sc2c1,4,0,-2,9,/,/
COc1cccc2sc(Nc3nc(-c4ccncc4)cs3)nc12,45*,1,1,5,24*,-3
COc1ccc(CN2c3c(Br)cccc3C(=O)CS2(=O)=O)cc1,-2,0,-1,/,/,/
COc1cc(C(C)=O)ccc1OCC(O)CN1CCN(c2ccccc2)CC1 (stereo not drawn),-5,3,-3,7,/,/
SMILES,A3A deaminase,GRK2 aptamer HTS,APOBEC3G inh,VLA-4 inh,APOBEC3A confirm,UDG A3A counter
Cc1nn(C)c(C)c1S(=O)(=O)N(CC(=O)N1CCc2ccccc21)c1ccc(C(C)C)cc1,-3,0,-8,0,/,/
Brc1ccc2c(c1)OCCOCCOCCOCCOCCO2,0,0,-4,5,/,/
COc1ccc(CCn2c(C)cc(C(=O)CSc3nnc(N)s3)c2C)cc1,44*,1,-7,4,-6,-2
CCOC(=O)c1c(NC(=O)C2CCCCC2C(=O)O)sc2c1CCCCC2 (stereo not drawn),-1,0,-9,9,/,/
CC1CCN(c2nc3ccccc3n2CC(=O)c2ccccc2)CC1,2,0,-4,8,/,/
CCN(CC)C(=O)CSc1nnc(-c2ccccc2)n1N,-4,2,-10,-8,/,/
CCN1CCN(c2ccc(S(=O)(=O)N3CCOCC3)cc2NC(=O)CC(C)C)CC1,3,0,2,4,/,/
Cc1ccc(N2CC(C(=O)NCc3nnnn3-c3ccc(C)c(C)c3)CC2=O)cc1 (stereo not drawn),52*,0,-3,6,6,-14
Cc1nn(-c2ccccc2)c(N2CCCC2)c1/C=N/NC(=O)c1cc(-c2ccccc2)nc2ccccc12,0,4,-1,2,/,/
CCn1c(C)[n+](CCOCC[n+]2c(C)n(CC)c3cc(Cl)c(Cl)cc32)c2cc(Cl)c(Cl)cc21,78*,0,29,25,88*,-2
CC(=O)OCCCCCCCCCCC[N+]1(C)CCCCC1,79*,0,20,10,73*,2
COc1ccc(Cl)cc1N(CC(=O)Nc1ccc2c(c1)OCO2)S(C)(=O)=O,42*,1,3,17,8,/
CCN1CCN(c2ccc(S(=O)(=O)N3CCCCC3)cc2NC(=O)/C=C/c2ccc(OC(F)F)cc2)CC1,46*,0,12,5,59*,2
COc1ccc(Br)cc1CN(C)C(=O)c1ccncc1,-1,7,-4,24,/,/
CC1Cc2nc(SCC(N)=O)n(C)c(=O)c2S1 (stereo not drawn),-2,0,-2,26,/,/
Fc1ccc2nc(N3CCOCC3)sc2c1,1,0,-10,-6,/,/
O=C(NCC(c1ccco1)N1CCOCC1)c1cccc(Cl)c1 (stereo not drawn),-4,1,-5,6,/,/
CCOCCCNC(=O)C(Cc1ccccc1)NS(=O)(=O)c1ccc2c(c1)c(=O)n(C)c(=O)n2C (stereo not drawn),-1,2,20,33,/,/
Cc1nc(C)c(NC(=O)N2CCc3ccccc32)cc1NC(=O)N1CCc2ccccc21,-5,6,-4,-2,/,/
CCn1ncc(-c2ccnc3cc(C(=O)O)nn23)c1C,94*,11,-13,9,77*,-3
CCc1ccccc1NC(=O)c1cc2ncc(Br)cn2n1,41*,6,-1,4,8,-2
CC1=C(C(N)=O)C(c2cccs2)n2ncnc2N1 (stereo not drawn),5,0,0,0,/,/
NC(=O)c1ccccc1NS(=O)(=O)c1ccc(S(=O)(=O)N2CCCC2)cc1,1,0,3,-3,/,/
COc1ccccc1OCC(=O)N1CCN(S(=O)(=O)c2ccc(Cl)cc2)CC1,53*,/,5,/,1,/
CC(C)C(NC(=O)COc1ccc2ccccc2c1)C(=O)N/N=C/C=C/c1ccccc1 (stereo not drawn),41*,0,16,20,63*,3
